Measured values: PubChem BioAssay (NCI)
Where “and” joins values, the source holds several entries; their conditions need not be identical. Equal values may be shown once. About 79,000 compounds went through this panel and 15% of them were active in at least one assay; those are over-represented in the sample as a whole. Calls of active or inactive are those of the source. Rule as the data show it: active = growth inhibition above about 70%; inactive = the rest.

Assays:
[1] = NCI Yeast Anticancer Drug Screen. Data for the rad50 strain (AID 155);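 also: 0% = growth of vehicle-only cultures of the same strain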; details: S. cerevisiae rad50 strain growth inhibition, hits give high values; at 50.0 µM unless noted
How it was run: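 Genetically altered yeast (DNA repair pathway); compound treatment; growth inhibition vs vehicle ctrl.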

[2] = NCI Yeast Anticancer Drug Screen. Data for the mec2-1 strain (AID 157); details: S. cerevisiae mec2-1 strain, hits give high values; at 50.0 µM unless noted
How it was run: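 Readout is yeast growth inhibition, normalised to vehicle-treated controls, in the mec2-1 strain exposed to compound.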

[3] = NCI Yeast Anticancer Drug Screen. Data for the sgs1 mgt1 strain (AID 161);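 also: 0% = growth of cultures given vehicle only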; details: S. cerevisiae sgs1 mgt1 strain, hits give high values; at 50.0 µM unless noted
How it was run: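 Yeast cells carrying a defined DNA-repair defect were exposed to test compounds. Growth inhibition was measured relative to vehicle-treated controls.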

[4] = NCI Yeast Anticancer Drug Screen. Data for the cln2 rad14 strain (AID 165);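 also: 0% = growth equal to vehicle treated cultures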; details: S. cerevisiae cln2 rad14 strain, hits give high values; at 50.0 µM unless noted
How it was run: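 Relative to vehicle controls, growth inhibition of compound-treated cln2 rad14 yeast was recorded.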

[5] = NCI Yeast Anticancer Drug Screen. Data for the bub3 strain (AID 167); details: S. cerevisiae bub3 mutant strain, hits give high values; at 50.0 µM unless noted
How it was run: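 Yeast carrying a defined mutation is treated with each compound, and growth is compared with that of vehicle-exposed cells to give inhibition.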

[6] = NCI Yeast Anticancer Drug Screen. Data for the mlh1 rad18 strain (AID 175); details: S. cerevisiae mlh1 rad18 strain growth inhibition, hits give high values; at 50.0 µM unless noted
How it was run: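 Test agents were incubated with a yeast strain of defined genotype (DNA damage repair defect). Inhibition of growth was derived by comparison with vehicle-exposed cultures.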

Measured: growth inhibition

CS(=O)(=O)c1cccc(C(=O)O)c1
inactive: [1] 12.4% | [2] 7.65% | [3] 4.05% | [4] -16.1% | [5] 1.35% | [6] -18%

c1ccc(OC2=NC3=S(S2)SC(Oc2ccccc2)=N3)cc1
inactive: [1] 43.2% | [2] -4.15% | [3] 56.7% | [4] 10.6% | [5] 12.5% | [6] -3.35%

CCCCN(C#N)CCCC
inactive: [1] 3% | [2] 1.75% | [3] 27.6% | [4] -97.3% | [5] -16.1% | [6] -32%

C=CCN1C(=O)CS/C1=N/NC(=O)C(O)(c1ccccc1)c1ccccc1
inactive: [1] -19.6% | [2] -47.7% | [3] 6.1% | [4] -25.4% | [5] -24.3% | [6] -4.05%

CC(=O)OC(C)COc1ccccc1 (stereo not drawn)
inactive: [1] 23.1% and 5.6% | [2] 1.55% and -10.3% | [3] 2.05% and -4.55% | [4] -31.2% and -6.8% | [5] -17.1% and 8.8% | [6] 15.6% and 15%

COc1ccc(C(=O)CN2CCN(c3ccccc3)CC2)cc1
inactive: [1] 14.7% | [2] -7.05% | [3] 17.1% | [4] -52.6% | [5] 23% | [6] 5.35%

O=C1NCCCc2nonc21
inactive: [1] 18.9% | [2] 16.4% | [3] 7.9% | [4] 4% | [5] 4% | [6] 5.2%

COc1ccc(NS(=O)(=O)c2ccc(NC(CNC(C)S(=O)(=O)O)S(=O)(=O)O)cc2)cc1 (stereo not drawn)
inactive: [1] 18.1% | [2] 5.75% | [3] 29.3% | [4] 52.5% | [5] -0.85% | [6] 36.5%

NC(=O)N/N=C(\C(=O)C(=O)Nc1ccc(Cl)c(C(F)(F)F)c1)c1nc2ccc(C(=O)c3ccccc3)cc2[nH]c1=O
inactive: [1] 25.4% | [2] -1.3% | [3] 38.8% | [4] -37% | [5] -3.35% | [6] 25.1%

CC[N+](C)(CC)CCNC(=O)C(c1ccccc1)c1ccccc1
inactive: [1] 45.6% | [2] -1.45% | [3] 21.1% | [4] 0.5% | [5] 6.65% | [6] 16.2%

Cc1ccc(N2C(=O)CC(NC3CCCCC3)C2=O)cc1 (stereo not drawn)
inactive: [1] -6.2% | [2] -3% | [3] -9.65% | [4] -2.2% | [5] -5.6% | [6] -2.7%

CCOC(=O)C1SC(=Nc2ccccc2)N=C1C (stereo not drawn)
inactive: [1] 11.3% | [2] -11.7% | [3] 28.1% | [4] -4.15% | [5] -19.6% | [6] -4.5%

CCOC(=O)Cn1cncc1C
inactive: [1] -33.6% | [2] -6.6% | [3] -13.5% | [4] -73.6% | [5] -3.4% | [6] -7.1%

CC1=C(CCC(=O)O)c2cc3nc(cc4[nH]c(cc5[nH]c(cc1n2)c(C)c5C1CC1C(=O)O)c(C)c4C1CC1C(=O)O)C(C)=C3CCC(=O)O (stereo not drawn)
inactive: [1] 0.35% | [2] 22.4% | [3] 30.3% | [4] -0.6% | [5] 13.2% | [6] 25.1%

Cc1cccc(C)c1I
inactive: [1] -35% | [2] -8.55% | [3] -67.2% | [4] -25.9% | [5] -46.5% | [6] -50.1%

COC(=O)c1ccccc1OC
inactive: [1] 20.1% | [2] 15.8% | [3] -2.2% | [4] 6.75% | [5] -2.05% | [6] 3.1%

CC(=O)OC(C(N)=O)c1ccccc1 (stereo not drawn)
inactive: [1] -0.7% | [2] -0.7% | [3] -3.3% | [4] -9.7% | [5] 3.45% | [6] -2.95%

Cc1cc(N)c(N)cc1C
inactive: [1] 45.1% | [2] 4.15% | [3] 52.2% | [4] 20.1% | [5] 35.9% | [6] 38.5%

O=c1/c(=C/c2ccccc2[N+](=O)[O-])sc2nc3ccccc3n12
inactive: [1] -16.6% | [2] -21.4% | [3] -25.9% | [4] -12.7% | [5] -21.9% | [6] -47.2%

CN(Cc1ccccc1Cl)C(=S)NC1CCCCC1
active: [2] 88.8% | [3] 86% | [5] 81.3% | [6] 85.5%
inactive: [1] 62% | [4] 34.8%

CC(=O)Nc1c(C)cc([N+](=O)[O-])c2ccccc12
inactive: [1] -0.7% | [2] -2.45% | [3] -14.9% | [4] -9.45% | [5] 8.05% | [6] -13.3%

O=C1CSC(c2ccccc2Cl)N1c1n[nH]c(=S)s1 (stereo not drawn)
inactive: [1] -13.8% | [2] -17.6% | [3] -9.5% | [4] -55% | [5] -23.6% | [6] 1%

O=C(Nc1ccc(Cl)c(Cl)c1)Oc1cccc(NC(=S)Nc2ccccc2)c1
inactive: [1] 36.9% | [5] 69.8%
active: [2] 90.2% | [3] 93% | [4] 91.5% | [6] 94.7%

Nc1ncnc2c1nc(Cl)n2C1OC2COP(=O)(O)OC2C1O (stereo not drawn)
inactive: [1] -15.9% and -13.3% | [2] -8.05% and 3.45% | [3] -20.7% and -0.55% | [4] -9.25% and -40.8% | [5] -27.1% and -41.8% | [6] -13.8% and -10.6%

CN1C2=NCCN2C(=O)c2cc(Cl)ccc21
inactive: [1] 1.05% | [2] -21.9% | [3] 15.6% | [4] 8.65% | [5] 13.7% | [6] 9.9%

O=C(c1ccc(-c2ccccc2)cc1)c1ncc(-c2ccc(-c3ccccc3)cc2)[nH]1
inactive: [1] 15.5% | [2] 10.7% | [3] 17.1% | [4] -4% | [5] 19.1% | [6] 21.3%

COc1ccc2nc3cc(Cl)ccc3c(Nc3ccccc3-c3ccccc3Nc3c4ccc(Cl)cc4nc4ccc(OC)cc34)c2c1
inactive: [1] 6.85% | [2] -8.75% | [3] -18.1% | [4] 17.5% | [5] 2.1% | [6] -27.8%

CCN(CC)C(=O)CCn1cc(F)c(=O)[nH]c1=O
inactive: [1] -65.8% | [2] -51% | [3] -35% | [4] 1.65% | [5] -25.8% | [6] -15.9%

N#Cc1ccc2c(c1)-c1cc(C#N)ccc1C2c1ccccc1
inactive: [1] 8.95% | [2] -10.8% | [3] -3.45% | [4] -42.5% | [5] -4.8% | [6] -6.95%

COc1ccc(Br)cc1C1OC(=O)c2c(OC)c(OC)cc([N+](=O)[O-])c21 (stereo not drawn)
inactive: [1] 33.9% | [2] 5.25% | [3] 20.5% | [4] 8.2% | [5] 2.3% | [6] 18.2%

CC(=O)c1cccc(NC(=O)Nc2ccc(F)c([N+](=O)[O-])c2)c1
inactive: [1] 7.3% | [2] 22.9% | [3] 21.9% | [4] 3.25% | [5] 36.5% | [6] 2.75%

N#CC(C(=O)CCC(=O)C(C#N)c1ccccc1)c1ccccc1 (stereo not drawn)
inactive: [1] -26.4% | [2] -14.8% | [3] 1.2% | [4] 5.9% | [5] 6.45% | [6] -6.4%

CCN(CC)c1ccc(/C=C(\C)c2nc3ccc(C)cc3[nH]2)cc1
inactive: [1] -5.25% | [2] -10.7% | [3] 8.1% | [4] 1.8% | [5] -9.3% | [6] 3.45%

CC(C)CC1N=C(NN=C(CCl)CCl)OP1(=O)NCCCCCCNP1(=O)OC(NN=C(CCl)CCl)=NC1CC(C)C (stereo not drawn)
inactive: [1] 13.4% | [2] 5.05% | [3] 2.95% | [4] 4.75% | [5] 24.8% | [6] 37.6%

CCCCCCC/C=C/C1CC(=O)OC1=O (stereo not drawn)
inactive: [1] 18.4% | [2] 11.2% | [3] 9.55% | [4] 7.05% | [5] 4.05% | [6] 29.6%

Cc1cccc(C)c1NC(=S)N/C=C(\C#N)C(N)=O
inactive: [1] -53.2% | [2] -72.2% | [3] -25% | [4] -21.6% | [5] -8.65% | [6] -49.4%

NC(=O)OCCOC(N)=O
inactive: [1] 7.5% | [2] 1% | [3] -31.9% | [4] -9.95% | [5] 15.8% | [6] 2.55%

NNc1nc(NCc2ccco2)c2[nH]cnc2n1
inactive: [1] -10% | [2] -7.95% | [3] 1.5% | [4] 2.45% | [5] 2.5% | [6] 12.8%
